The entries come from a sample that favours hits as a whole.
HT1080 IDH1KD tx: toxicity to HT-1080 IDH1 knockdown cells (counter line); HT-1080 IDH1 knockdown viability, ATP luminescence, 48 h; Potency, µM (titrated, usually from 46.1 µM), actives largely listed as cytotoxic; hit rate 2% among 360,000; AID 686971
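Knockdown cells (IDH1KD HT-1080) received compounds 2 h after plating at 750 cells/well and were kept 48 h at 37 °C in 5% FBS RPMI. A CellTiter-Glo luminescence read gave % activity for curve fitting.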
TDP1 cell noCPT: qHTS for Inhibitors of human tyrosyl-DNA phosphodiesterase 1 (TDP1): qHTS in cells in absence of CPT; DT40 Tdp1-/- hTDP1 cells, no CPT, ATP luminescence, 48 h; Potency, µM (titrated, usually from 46.2 µM), hits mostly inhibitors; hit rate 15% among 420,000; also: nearly all actives have a fitted effect of over 55% in size
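Compound effects on proliferation are scored in DT40 Tdp1-/-;hTDP1 cells in the absence of CPT. ATP levels (CellTiter-Glo luminescence) are recorded after a ≥48 hr, 37 °C incubation.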
HT1080NT lethal: kills 2HG-producing HT-1080-NT fibrosarcoma cells. HT-1080-NT fibrosarcoma viability, CellTiter-Glo ATP luminescence, 48 h. Potency, µM (series often up to 46.1 µM), actives largely listed as cytotoxic. hit rate 1.6% among 360,000. AID 686970;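 also: NT is the 2HG producing partner of a matched IDH1 knockdown line; nearly all actives have a fitted effect of over 55% in size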
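A 48-hour cytotoxicity screen used HT-1080-NT cells plated 2 hours before compound delivery. ATP-based CellTiter-Glo luminescence measured viability, normalized to DMSO and no-cell controls.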
IL-1B inflam inh: inflammasome signaling inhibition, IL-1 beta readout | activity change, % at 57.5 µM | THP-1 LPS/ATP IL-1B secretion, AlphaLISA, 16 h; stronger effect = lower value | AID 743279 | hit rate 4.7% among 360,000; in the data active = activity change below about -50%; inconclusive = mostly about -30% to -49%
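THP-1 cells pretreated 1 hr with compounds (up to 57.5 uM final), then stimulated with LPS (250 ng/mL final) plus ATP (1.25 mM final); secreted IL-1B measured by AlphaLISA after 16 hr, decreased signal indicating inhibition.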
12-LOX inh: blocks human arachidonate 12S-lipoxygenase; P18054; purified 12hLO, xylenol orange hydroperoxide absorbance; Potency, µM (top dose mostly 108 µM), usual class: inhibitors; hit rate 1.1% among 580,000; AID 1671190
Target sequence (P18054 whole entry, looked up): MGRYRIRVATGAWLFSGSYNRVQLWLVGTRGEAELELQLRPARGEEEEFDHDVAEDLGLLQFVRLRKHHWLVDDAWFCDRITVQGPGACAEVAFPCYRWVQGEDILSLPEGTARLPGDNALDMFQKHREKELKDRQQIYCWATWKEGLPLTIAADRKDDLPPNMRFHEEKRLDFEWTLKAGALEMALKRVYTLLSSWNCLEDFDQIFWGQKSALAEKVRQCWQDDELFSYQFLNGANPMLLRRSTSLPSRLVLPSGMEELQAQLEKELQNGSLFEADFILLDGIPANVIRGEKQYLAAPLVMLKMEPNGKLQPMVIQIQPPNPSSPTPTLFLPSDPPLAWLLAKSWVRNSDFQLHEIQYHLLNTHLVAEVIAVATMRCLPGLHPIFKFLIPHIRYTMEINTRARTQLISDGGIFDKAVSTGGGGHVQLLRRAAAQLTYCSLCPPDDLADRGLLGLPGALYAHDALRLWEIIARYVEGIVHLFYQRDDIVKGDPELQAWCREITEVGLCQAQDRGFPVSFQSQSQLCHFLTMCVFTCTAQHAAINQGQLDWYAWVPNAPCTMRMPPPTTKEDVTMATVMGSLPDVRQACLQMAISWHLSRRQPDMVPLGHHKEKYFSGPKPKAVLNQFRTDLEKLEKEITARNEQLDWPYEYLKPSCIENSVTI
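Purified human 12hLO (150 nM final) in 25 mM Hepes, 0.01% Triton X-100, pH 7.0 was preincubated 15 min at room temperature with compound. Then 40 uM arachidonic acid was added, 30 min. Hydroperoxide was read by Fe-XO absorbance ratio 573/405 nm.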
DT40 TDP1 CPT: DT40-hTDP1 cell growth loss with CPT. chicken DT40 Tdp1-/-;hTDP1 cells + 20 nM CPT, ATP luminescence, 48 h. Potency, µM (top dose mostly 46.2 µM), usual class: inhibitors. hit rate 12% among 420,000. AID 686979; also: nearly all actives have a fitted effect of over 55% in size
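Cell growth measured by CellTiter-Glo luminescence after a minimum 48 h, 37 C compound exposure with 20 nM CPT in Tdp1-knockout DT40 cells stably expressing hTDP1, seeded 400/well; qHTS titration format.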
A number is an active result; [ ] = another dose, or the depositor's remark. Unless noted, calls follow the shape of the dose curve; as a rule, active = well fitted curve in the direction sought with a large enough effect; inconclusive = small, poorly fitted or top-dose-only effect, or another doubt; inactive = no such curve, though single readings can be large; an effect the other way counts as inactive or inconclusive.

How did CCOc1ccc(CCNC(=O)c2ccc3nc(N4CCC(C)CC4)sc3c2)cc1OCC do in these assays?
TDP1 cell noCPT: 5.2µM; 12-LOX inh: inactive; DT40 TDP1 CPT: 6.5µM

What do the screens show for `O=C(NCc1ccccc1)[C@@H]1COCC(=O)N1Cc1ccc(F)cc1`?
12-LOX inh: inactive

Results for OC(Cc1ccccc1)c1ncc(-c2ccc(Cl)cc2)[nH]1 (stereo not drawn) ?
HT1080 IDH1KD tx: inconclusive; TDP1 cell noCPT: 16µM; HT1080NT lethal: inconclusive; IL-1B inflam inh: inactive; 12-LOX inh: inactive; DT40 TDP1 CPT: inconclusive

How did OC(COCc1ccc2c(c1)OCO2)CN1CCCCC1 (stereo not drawn) do in these assays?
HT1080 IDH1KD tx: inactive; TDP1 cell noCPT: inactive; HT1080NT lethal: inactive; IL-1B inflam inh: inactive; 12-LOX inh: inactive; DT40 TDP1 CPT: inactive

Results for Cc1cc(C)nc(NC(N)=NCCc2ccccc2)n1 ?
HT1080 IDH1KD tx: 23µM; TDP1 cell noCPT: 2.9µM; HT1080NT lethal: 10µM; IL-1B inflam inh: -95; 12-LOX inh: inactive; DT40 TDP1 CPT: 2.6µM

Results for CC(C(=O)Nc1ccccc1)N1CCN(c2ccccn2)CC1 (stereo not drawn) ?
HT1080 IDH1KD tx: inactive; TDP1 cell noCPT: inactive; HT1080NT lethal: inactive; IL-1B inflam inh: inactive; 12-LOX inh: inactive; DT40 TDP1 CPT: inactive

What do the screens show for `CC(=O)N1c2ccc(S(=O)(=O)NCCC(=O)Nc3ncccc3C)cc2CC1C` (stereo not drawn)?
HT1080 IDH1KD tx: inactive; TDP1 cell noCPT: inactive; HT1080NT lethal: inactive; IL-1B inflam inh: inactive; 12-LOX inh: inactive; DT40 TDP1 CPT: inactive

How did Cn1cccc1C(=O)C(=O)Nc1ccc(F)c(F)c1 do in these assays?
HT1080 IDH1KD tx: inactive; TDP1 cell noCPT: inactive; HT1080NT lethal: inactive; IL-1B inflam inh: inactive; 12-LOX inh: inactive; DT40 TDP1 CPT: inactive

How did O=C(Nc1ccc(Cl)cc1)Nc1nnc(CSCc2ccc(Cl)cc2)s1 do in these assays?
HT1080 IDH1KD tx: inactive; TDP1 cell noCPT: 4.11µM; HT1080NT lethal: inactive; IL-1B inflam inh: -61.0; 12-LOX inh: inactive; DT40 TDP1 CPT: 2.59µM

What do the screens show for `COc1ccc(C2Cn3nnc(C(=O)N4CCC(C(N)=O)CC4)c3CO2)cc1` (stereo not drawn)?
12-LOX inh: inactive

What do the screens show for `COc1cccc(/C=N/NC(=O)c2ccc(COc3ccc(Cl)cc3Cl)o2)c1`?
HT1080 IDH1KD tx: inactive[9.24 µM]; TDP1 cell noCPT: inactive; HT1080NT lethal: inconclusive; IL-1B inflam inh: inactive; 12-LOX inh: inactive; DT40 TDP1 CPT: inactive

How did CCOC(=O)N1CCc2c(sc3c2c(=O)n(-c2ccc(CC)cc2)c(=O)n3CC(=O)c2ccc(F)cc2)C1 do in these assays?
TDP1 cell noCPT: inconclusive; 12-LOX inh: inactive; DT40 TDP1 CPT: 13µM

What do the screens show for `Cc1ccc(CNC(=O)c2c(C)sc3ccn(CC(C)C)c(=O)c23)o1`?
12-LOX inh: inactive

Results for CC1Sc2ccc(S(=O)(=O)CCC(=O)NC3CCCC(C)C3C)cc2NC1=O (stereo not drawn) ?
HT1080 IDH1KD tx: inactive; TDP1 cell noCPT: 21µM; HT1080NT lethal: inactive; IL-1B inflam inh: inactive; 12-LOX inh: inactive; DT40 TDP1 CPT: 21µM

How did COc1cccc(-c2nc3cc4c(cc3cc2CN(C(=O)c2csc(C)n2)C2CC2)CCC4)c1OC do in these assays?
TDP1 cell noCPT: 23µM; 12-LOX inh: inactive; DT40 TDP1 CPT: inactive[9.04 µM]

What do the screens show for `Cc1cccc(NC(=O)CCCc2nc3ccccc3o2)c1`?
12-LOX inh: inactive

What do the screens show for `C=Cn1cc[n+](CC(=O)c2cc(C(C)(C)C)c(O)c(C(C)(C)C)c2)c1`?
HT1080 IDH1KD tx: inactive; TDP1 cell noCPT: 16µM; HT1080NT lethal: inactive; IL-1B inflam inh: inactive; 12-LOX inh: inactive; DT40 TDP1 CPT: 15µM

How did COc1cccc(OCCNC(=O)c2cccc(OC)c2)c1 do in these assays?
HT1080 IDH1KD tx: inactive; TDP1 cell noCPT: inactive; HT1080NT lethal: inactive; IL-1B inflam inh: inactive; 12-LOX inh: inactive; DT40 TDP1 CPT: inactive

How did COCCn1c(C)cnc1CCNC(=O)NCc1ccc(C)cc1 do in these assays?
12-LOX inh: inactive

How did CCC1CCCCN1C(=O)Cn1nc(-c2ccc(C)cc2)c2ccccc2c1=O (stereo not drawn) do in these assays?
12-LOX inh: inactive

Results for O=C(NCCCn1ccnc1)c1nn2c(C(F)(F)F)cc(-c3ccc(Br)cc3)nc2c1Cl ?
HT1080 IDH1KD tx: inactive; TDP1 cell noCPT: 16µM; HT1080NT lethal: inactive; IL-1B inflam inh: -52; 12-LOX inh: inactive; DT40 TDP1 CPT: 23µM

How did Cc1sc(NC(=O)c2cc(-c3ccccc3)nc3ccccc23)c(C(N)=O)c1C do in these assays?
HT1080 IDH1KD tx: inactive; TDP1 cell noCPT: 18.4µM; HT1080NT lethal: inactive; IL-1B inflam inh: inactive; 12-LOX inh: inactive; DT40 TDP1 CPT: 14.6µM

How did COc1ccc(C2Nc3ccccc3C(=O)N2Cc2ccco2)cc1 (stereo not drawn) do in these assays?
TDP1 cell noCPT: 12.6µM; DT40 TDP1 CPT: inconclusive

How did COc1cc(-c2nnc(-c3ccc(N4CCOCC4)cc3)o2)cc(OC)c1OC do in these assays?
HT1080 IDH1KD tx: inactive; TDP1 cell noCPT: 5.8µM; HT1080NT lethal: inactive; IL-1B inflam inh: inconclusive; 12-LOX inh: inactive; DT40 TDP1 CPT: 6.5µM

What do the screens show for `Cc1ncsc1CCC(=O)N1CCCC(Nc2ccc(F)c(F)c2)C1` (stereo not drawn)?
HT1080 IDH1KD tx: inactive; TDP1 cell noCPT: inconclusive; HT1080NT lethal: inactive; IL-1B inflam inh: inactive; 12-LOX inh: inactive; DT40 TDP1 CPT: 13µM

Results for CCSc1ccc2c(c1)N(CCCN1CCN(C)CC1)c1ccccc1S2 ?
HT1080 IDH1KD tx: inconclusive; TDP1 cell noCPT: inconclusive; HT1080NT lethal: 18µM; IL-1B inflam inh: -57; 12-LOX inh: inconclusive; DT40 TDP1 CPT: 26µM

How did CN1C[C@H](NCc2nccn2C)CCC[C@@H](C(=O)N(C)Cc2cccnc2)CC1=O do in these assays?
12-LOX inh: inactive

Results for O=C(NCCN1CCN(C(=O)c2ccc(Cl)cc2)CC1)c1ccc(Cl)cc1 ?
12-LOX inh: inactive
